# Data reported in the supplement of paper PMC9135407.
# “And” between values parts separate entries of the source, which are not always exact repeats. Equal values may be shown once. Where a name gives a salt, the structure may show the parent alone. Hit rate of the full screen: of about 5,800 compounds, about 620 (11%) showed activity. This excerpt belongs to a sample that is enriched for actives. Values without a mark were called inactive.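 Rule for the calls: active = score above a cut-off or among the top three wells of a plate; in these data no inactive exceeds 0.85.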
# Test system: primary human hepatic stellate cells (donor 1)
# Test: scaled lipid accumulation score (0 = DMSO-like, 1 = nortriptyline-like); higher = stronger HSC inactivation (lipid re-accumulation), active = hit call of the paper
# Conditions: 48 h
# [1] = library stock concentration: 1 mM
# [2] = library stock concentration: 10 mM
# [3] = library stock concentration: 80 uM
# [4] = library stock concentration: 400 uM
# [5] = library stock concentration: 2 mM
# [6] = library stock concentration: 3.33 mM
# [7] = library stock concentration: 100 uM
smiles,measurement,setting,value
CCCCCCCCCCCCC/C=C/[C@@H](O)[C@@H](N)CO [Sphingosine],scaled lipid accumulation score,[1],≤ -0.021
"CCCCCCCCCCCCC/C=C/[C@@H](O)[C@H](CO)N(C)C [N,N-Dimethylsphingosine] [listing 1 of 2 here]",scaled lipid accumulation score,[1],0.185
"CCCCCCCCCCCCC/C=C/[C@@H](O)[C@H](CO)N(C)C [N,N-Dimethylsphingosine] [listing 2 of 2 here]",scaled lipid accumulation score,[1],0.965 (active)
Nc1nc(NCC2CCC(CNS(=O)(=O)c3cccc4ccccc34)CC2)nc2ccccc12 (stereo unspecified),scaled lipid accumulation score,[2],0.415
O=C(/C=C/c1ccc(/C=C/C(=O)Nc2ccc(C3=NCCN3)cc2)cc1)Nc1ccc(C2=NCCN2)cc1 [GW 4869 (hydrochloride hydrate)],scaled lipid accumulation score,[1],0.115
CCCCC[C@H](O)/C=C/[C@H]1[C@H](O)CC(=O)[C@@H]1C/C=C/CCCC(=O)Oc1ccc(NC(C)=O)cc1 [Prostaglandin E2 p-acetamidophenyl ester],scaled lipid accumulation score,[1],≤ 0
C[C@@H](O)CCC[C@H](O)/C=C/C1=C(C/C=C\CCCC(=O)O)C(=O)CC1 [19(R)-hydroxy Prostaglandin B2],scaled lipid accumulation score,[1],≤ 0
Fc1ccc([C@@H]2CCNC[C@H]2COc2ccc3c(c2)OCO3)cc1.O=C(O)/C=C\C(=O)O [Paroxetine maleate],scaled lipid accumulation score,[2],1.14 (active)
Fc1ccc([C@@H]2CCNC[C@H]2COc2ccc3c(c2)OCO3)cc1.O=C(O)/C=C\C(=O)O [Paroxetine],scaled lipid accumulation score,[2],1.02 (active)
CN1CCC(c2c(O)cc(O)c3c(=O)cc(-c4ccccc4Cl)oc23)C1CO (stereo unspecified) [Riviciclib],scaled lipid accumulation score,[3],0.019
same,scaled lipid accumulation score,[4],0.272
same,scaled lipid accumulation score,[5],≤ -0.001
same,scaled lipid accumulation score,[2],0.002
"COC(=O)/C=C/c1cc(O)ccc1O [Methyl 2,5-dihydroxycinnamate]",scaled lipid accumulation score,[2],0.182
CC#CCOC(=O)c1c(C)nc2sc3c(c2c1N)CCC(O)C3 (stereo unspecified) [listing 1 of 2 here],scaled lipid accumulation score,[2],0.882 (active)
CC#CCOC(=O)c1c(C)nc2sc3c(c2c1N)CCC(O)C3 (stereo unspecified) [listing 2 of 2 here],scaled lipid accumulation score,[2],1.72 (active)
Cc1cccc(C2CN(C)CCc3c2cc(O)c(O)c3Cl)c1 (stereo unspecified),scaled lipid accumulation score,[2],0.086
CC[N+](C)(CC)CCOC(=O)C(O)(c1ccccc1)C1CCCCC1 (stereo unspecified),scaled lipid accumulation score,[2],≤ 0
CCN(CC)CC#CCOC(=O)C(O)(c1ccccc1)C1CCCCC1 (stereo unspecified) [Oxybutynin chloride],scaled lipid accumulation score,,0.397
same,scaled lipid accumulation score,[6],0.234
same,scaled lipid accumulation score,library stock concentration: 5.1 mM,0.317
same,scaled lipid accumulation score,[2],0.48
CCN(CC)CC#CCOC(=O)C(O)(c1ccccc1)C1CCCCC1.Cl (stereo unspecified) [Oxybutynin Chloride],scaled lipid accumulation score,[2],0.862 (active)
CCCCC/C=C\C\C=C/C=C/C=C/[C@@H](SC[C@H](N)C(=O)NCC(=O)O)[C@@H](O)CCCC(=O)O [Leukotriene D4],scaled lipid accumulation score,[7],≤ -0.014
"N#Cc1cc([N+](=O)[O-])c2sc(C(N)=O)[n+]([O-])c2c1 [Polo-like Kinase Inhibitor II, BTO-1]",scaled lipid accumulation score,[6],≤ 0
CCCCC/C=C\C=C\[C@@H](O)CCCCCCCC(=O)O,scaled lipid accumulation score,[7],≤ -0.021
O=C(CN=C(c1ccccc1)c1ccccc1)OCc1ccccc1 [N-(diphenylmethylene) Glycine benzyl ester],scaled lipid accumulation score,[1],0.004
C#CCCCCCCCCCNC(=O)Oc1cccc(-c2cccc(C(N)=O)c2)c1,scaled lipid accumulation score,[1],≤ 0
CCC(=O)Nc1cccc(Oc2nc(Nc3ccc(N4CCN(C)CC4)cc3OC)ncc2Cl)c1 [listing 1 of 3 here],scaled lipid accumulation score,[2],1.11 (active)
CCC(=O)Nc1cccc(Oc2nc(Nc3ccc(N4CCN(C)CC4)cc3OC)ncc2Cl)c1 [listing 2 of 3 here],scaled lipid accumulation score,[2],0.997 (active)
C=CC(=O)Nc1cccc(Oc2nc(Nc3ccc(N4CCN(C)CC4)cc3OC)ncc2Cl)c1,scaled lipid accumulation score,[3],≤ 0
same,scaled lipid accumulation score,[4],≤ 0
same,scaled lipid accumulation score,[5],0.172
same,scaled lipid accumulation score,[6],0.507
same,scaled lipid accumulation score,[2],0.707 and 0.265
CCC(=O)Nc1cccc(Oc2nc(Nc3ccc(N4CCN(C)CC4)cc3OC)ncc2Cl)c1 [listing 3 of 3 here],scaled lipid accumulation score,[3],≤ -0.001
same,scaled lipid accumulation score,[4],≤ -0.001
same,scaled lipid accumulation score,[5],≤ -0.001
same,scaled lipid accumulation score,[6],0.472
COc1cc(N2CCC(N3CCN(C)CC3)CC2)ccc1Nc1ncc(Cl)c(Nc2ccccc2S(=O)(=O)C(C)C)n1,scaled lipid accumulation score,[3],≤ 0
same,scaled lipid accumulation score,[4],0.087
same,scaled lipid accumulation score,[5],0.571
same,scaled lipid accumulation score,[2],0.613
C=CC(=O)Nc1cccc(Oc2nc(Nc3ccc(N4CCN(C)CC4)cc3)ncc2Cl)c1,scaled lipid accumulation score,[6],0.415
same,scaled lipid accumulation score,[2],0.711
CCCCCCCCCCCC1N[C@H](C(=O)O)CS1 (stereo partly specified),scaled lipid accumulation score,[1],≤ 0
